In PubChem BioAssay (NCATS):
Results filed as inconclusive are left out. Calls of active or inactive are those of the source. Unless noted, calls come from the whole dose curve; as a rule, active = well fitted curve in the direction sought with a large enough effect; inconclusive = small, poorly fitted or top-dose-only effect, or another doubt; inactive = no such curve, though single readings can be large; an effect the other way counts as inactive or inconclusive.

Legend:
[1] = molecular target: 3',5'-cyclic-AMP phosphodiesterase 4B (Homo sapiens) (UniProt Q07343); assay: qHTS Assay for Inhibitors of PDE-IV (AID 607; active = well fitted activation curve with a large enough effect in the main read-out, with a control signal flat, not every such curve was filed as active); settings: HEK293 ACTOne CNG channel cells, membrane potential fluorescence; series mostly up to 22.9 µM
3',5'-cyclic-AMP phosphodiesterase 4B (Homo sapiens), sequence (Q07343 whole entry, looked up): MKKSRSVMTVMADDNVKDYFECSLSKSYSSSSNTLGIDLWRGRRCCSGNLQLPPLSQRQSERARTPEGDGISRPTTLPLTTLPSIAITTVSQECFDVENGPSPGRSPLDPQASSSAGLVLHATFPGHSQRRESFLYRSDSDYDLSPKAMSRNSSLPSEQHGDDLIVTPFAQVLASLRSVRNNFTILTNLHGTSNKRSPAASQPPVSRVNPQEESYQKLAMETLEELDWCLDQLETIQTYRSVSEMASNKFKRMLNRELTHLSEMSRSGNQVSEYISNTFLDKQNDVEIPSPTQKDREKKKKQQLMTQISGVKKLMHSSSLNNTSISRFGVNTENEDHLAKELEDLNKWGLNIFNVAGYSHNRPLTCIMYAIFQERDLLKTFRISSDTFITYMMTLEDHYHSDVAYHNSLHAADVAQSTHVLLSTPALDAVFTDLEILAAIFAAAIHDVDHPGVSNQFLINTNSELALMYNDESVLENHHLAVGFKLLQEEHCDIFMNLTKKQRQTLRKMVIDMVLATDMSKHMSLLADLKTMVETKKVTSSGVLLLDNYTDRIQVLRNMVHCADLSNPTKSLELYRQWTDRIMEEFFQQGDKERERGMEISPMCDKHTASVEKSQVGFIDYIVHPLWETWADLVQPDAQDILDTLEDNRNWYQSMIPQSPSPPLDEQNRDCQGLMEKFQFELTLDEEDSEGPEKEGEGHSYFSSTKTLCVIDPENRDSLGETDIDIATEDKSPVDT
Procedure, shortened: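 Cell-based read-out of cAMP via a modified cyclic nucleotide-gated channel and membrane potential dye (535/590 nm) in HEK293 cells expressing PDE4 endogenously. Compounds tested up to 22.9 uM final; 100 uM RO 20-1724 reference.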

[2] = molecular target: Guanine nucleotide-binding protein G(i) subunit alpha-1 (Homo sapiens) (UniProt P63096); assay: qHTS Assay for Inhibitors of RGS12 GoLoco Motif Activity (Green Fluorophore) (AID 879); settings: Galphai1/FITC-RGS12 GoLoco peptide, fluorescence polarization; series mostly up to 57.1 µM;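 note: negative values mean loss of peptide binding seen as reduced polarization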
Guanine nucleotide-binding protein G(i) subunit alpha-1 (Homo sapiens), sequence (P63096 whole entry, looked up): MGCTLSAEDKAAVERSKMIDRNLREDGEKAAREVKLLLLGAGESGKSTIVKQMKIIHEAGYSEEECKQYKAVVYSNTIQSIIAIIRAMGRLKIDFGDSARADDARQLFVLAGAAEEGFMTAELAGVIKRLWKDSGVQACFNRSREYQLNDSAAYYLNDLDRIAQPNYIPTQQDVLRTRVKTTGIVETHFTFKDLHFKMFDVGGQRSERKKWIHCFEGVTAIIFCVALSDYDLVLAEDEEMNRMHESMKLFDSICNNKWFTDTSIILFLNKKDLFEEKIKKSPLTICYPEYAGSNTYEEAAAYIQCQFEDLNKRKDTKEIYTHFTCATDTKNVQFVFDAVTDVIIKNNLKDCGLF
Procedure, shortened: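 A drop in FITC polarization marked displacement of the FITC-tagged RGS12 GoLoco peptide (10 nM) from Gαi1 (50 nM). Compounds were incubated 10 min at room temperature in Tris pH 7.5 buffer containing 150 mM NaCl, 0.1 mM GDP and 0.05% NP40; unlabeled peptide titration served as control.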

[3] = molecular target: Cytochrome P450 3A4 (Homo sapiens) (UniProt P08684); assay: qHTS Assay for Inhibitors and Substrates of Cytochrome P450 3A4 (AID 884); settings: recombinant CYP3A4, Luciferin-PPXE luminescence; series mostly up to 57.1 µM; note: nearly all actives have a fitted effect of over 50% in size; note: potency is the fitted concentration of half-maximal effect
Cytochrome P450 3A4 (Homo sapiens), sequence (P08684 whole entry, looked up): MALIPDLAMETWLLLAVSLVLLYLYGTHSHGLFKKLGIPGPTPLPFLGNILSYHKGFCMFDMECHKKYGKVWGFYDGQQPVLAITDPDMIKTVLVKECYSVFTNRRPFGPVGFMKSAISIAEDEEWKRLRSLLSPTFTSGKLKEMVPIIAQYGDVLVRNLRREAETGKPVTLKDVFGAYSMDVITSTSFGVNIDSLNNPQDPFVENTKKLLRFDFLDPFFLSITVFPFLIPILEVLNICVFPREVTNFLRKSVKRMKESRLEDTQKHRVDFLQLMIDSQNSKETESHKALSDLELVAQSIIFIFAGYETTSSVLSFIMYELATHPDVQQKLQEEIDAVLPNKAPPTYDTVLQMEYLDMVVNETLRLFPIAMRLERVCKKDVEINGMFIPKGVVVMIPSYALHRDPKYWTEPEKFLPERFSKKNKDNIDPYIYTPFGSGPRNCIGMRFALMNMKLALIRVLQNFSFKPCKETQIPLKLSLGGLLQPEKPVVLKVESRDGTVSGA
Procedure, shortened: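 Luminescent readout of luciferin produced by CYP3A4 (20 nM) dealkylation of Luciferin-PPXE, 25 uM (its KM). NADPH-driven reaction ran 60 min at RT after 10 min compound preincubation; data scaled to 57 uM ketoconazole as 100% inhibition.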

[4] = Cellular Toxicity (caspase-3) HepG2 (AID 654); settings: HepG2 caspase-3 activation, luminescence; series mostly up to 92.2 µM;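 note: cells exposed to compound for 16 hours before reading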
Procedure, shortened: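 Caspase 3/7 activation is measured as a luminescence increase (aminoluciferin substrate) after 16 h compound exposure of human hepatocarcinoma HepG2 cells. AC50 values are Hill fits, scaled between DMSO baseline and 100 uM tamoxifen stimulation.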

[5] = Cellular Toxicity (caspase-3) HUV-EC-C (AID 656); settings: HUV-EC-C cells, caspase-3 activation (apoptosis), vehicle = 0, 100 µM tamoxifen = 100%; series mostly up to 92.2 µM
Procedure, shortened: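 Concentration-dependent caspase 3/7 induction was assessed in HUV-EC-C cells exposed for 16 hours. Data scaled between DMSO and tamoxifen (100 uM) controls.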

[6] = Cellular Toxicity (caspase-3) SHSY5Y (AID 657); settings: SH-SY5Y caspase-3 activation; series mostly up to 91.7 µM;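 note: cells exposed to compound for 16 hours at 37 °C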; note: potency is the fitted concentration of half-maximal effect
Procedure, shortened: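 Readout: caspase-cleaved peptide-aminoluciferin substrate driving luciferase light in SH-SY5Y neuroblastoma cells after 16 h treatment. Response normalized to DMSO and 10 uM staurosporine controls.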

[7] = Cellular Toxicity (caspase-3) BJ (AID 658); settings: BJ fibroblasts, luminescence, normalized: DMSO 0%, staurosporine 100%; series mostly up to 91.7 µM
Procedure, shortened: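 qHTS, BJ fibroblasts, 1000 cells/well; 5 hr preincubation, 16 hr compound, 37 °C; Caspase-Glo 3/7 reagent, 1 hr RT; luminescence. DMSO = 0%, 10 uM staurosporine = 100%. Hill-equation AC50.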

[8] = Cellular Toxicity (caspase-3) MRC-5 (AID 659); settings: MRC-5 cells, luminescence; Potency: caspase-3 activation; series mostly up to 91.7 µM
Procedure, shortened: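 MRC-5 fibroblasts, 1500/well; 16 h cpd, 37 °C; Caspase-Glo 3/7, 1 h RT; lumi read. Norm: DMSO = 0%, 10 uM staurosporine = 100%. Hill-fit AC50 from qHTS conc-response.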

[9] = Cellular Toxicity (caspase-3) Mesangial (AID 660); settings: mesangial cells, normalized: DMSO 0%, 100 µM tamoxifen 100%; series mostly up to 91.7 µM;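 note: combined caspase 3 and 7 activity read by Caspase-Glo luminescence; cells exposed to compound for 16 h before the caspase read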
Procedure, shortened: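 Caspase 3/7 activation measured by Caspase-Glo 3/7 luminescence (20 min, room temperature) following 16 h exposure of mesangial cells (1000/well); AC50 from Hill-equation fit, normalized to DMSO and 100 uM tamoxifen.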

[10] = Cellular Toxicity (caspase-3) SK-N-SH (AID 661); settings: SK-N-SH caspase-3 activation, qHTS; series mostly up to 91.7 µM; note: potency is the fitted concentration of half-maximal effect
Procedure, shortened: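 Caspase 3/7 activation was read by luminogenic substrate cleavage after 16 hour treatment of SK-N-SH cells. Signal was scaled between DMSO and 10 uM staurosporine, and concentration-response data were fitted with the Hill equation for AC50.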

[11] = Cellular Toxicity (caspase-3) H-4-II-E (AID 663); settings: H-4-II-E rat hepatoma; Potency: caspase-3 activation; series mostly up to 92.2 µM; note: potency is the fitted concentration of half-maximal effect;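 for caspase-3 activation: cells exposed to compound for 16 hr before readout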
Procedure, shortened: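 H-4-II-E rat hepatoma, 1500 cells/well, 5 hr settle at 37 °C; compound 16 hr, 37 °C, complete medium; Caspase-Glo 3/7, 20 min RT; luminescence. DMSO = 0%, 100 uM tamoxifen = 100%; Hill-equation AC50.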

[12] = Cellular Toxicity (caspase-3) Hek293 (AID 664); settings: HEK293 caspase-3 activation, DMSO = 0%, 100 µM tamoxifen = 100%; series mostly up to 92.2 µM;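 note: cells exposed to compound for 16 h at 37 °C before readout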
Procedure, shortened: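 Concentration-response qHTS: caspase 3/7 activation measured by luminescent aminoluciferin substrate cleavage after 16 h compound exposure of Hek 293 cells. AC50 from Hill equation, with DMSO as basal and 100 uM tamoxifen as 100%.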

[13] = Cellular Toxicity (caspase-3) N2a (AID 665); settings: N2a cells, luminescence; Potency: caspase-3 activation; series mostly up to 92.2 µM;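 note: compound exposure lasted 16 h at 37 °C before readout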; note: potency is the fitted concentration of half-maximal effect
Procedure, shortened: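 Caspase-3/7 activation measured as luminescence from Caspase-Glo reagent (1 h, room temperature) after 16 h compound exposure of mouse N2a cells. AC50 values from Hill-equation concentration-response, scaled between DMSO and 10 uM staurosporine.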

[14] = Cellular Toxicity (caspase-3) NIH 3T3 (AID 666); settings: NIH 3T3 caspase-3 activation, apoptosis/toxicity; series mostly up to 92.2 µM; note: potency is the fitted concentration of half-maximal effect
Procedure, shortened: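 Caspase-Glo 3/7 luminescence reported caspase activation in 1000 NIH 3T3 cells/well after 16 h compound exposure at 37 C. DMSO set basal and 100 uM tamoxifen set 100% stimulation; concentration-response modeled with the Hill equation for AC50.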

[15] = Cellular Toxicity (caspase-3) Renal Proximal Tubule (AID 667); settings: renal proximal tubule cells, primary cells freshly taken from rat, solvent-only wells 0%, staurosporine 100%; series mostly up to 91.7 µM;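 note: cells exposed to compound for 16 hours at 37 °C before detection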
Procedure, shortened: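 Caspase-Glo 3/7 read-out, rat primary kidney proximal tubule cells. Compound exposure 16 h, 37 °C; detection after 1 h at RT. Activity scaled to DMSO and 10 uM staurosporine.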

[16] = molecular target: Cytochrome P450 2D6 (Homo sapiens) (UniProt P10635); assay: qHTS Assay for Inhibitors and Substrates of Cytochrome P450 2D6 (AID 891); settings: recombinant CYP2D6, luciferin-ME EGE luminescence; series mostly up to 57.1 µM; note: potency is the fitted concentration of half-maximal effect; nearly all actives have a fitted effect of over 60% in size
Cytochrome P450 2D6 (Homo sapiens), sequence (P10635 whole entry, looked up): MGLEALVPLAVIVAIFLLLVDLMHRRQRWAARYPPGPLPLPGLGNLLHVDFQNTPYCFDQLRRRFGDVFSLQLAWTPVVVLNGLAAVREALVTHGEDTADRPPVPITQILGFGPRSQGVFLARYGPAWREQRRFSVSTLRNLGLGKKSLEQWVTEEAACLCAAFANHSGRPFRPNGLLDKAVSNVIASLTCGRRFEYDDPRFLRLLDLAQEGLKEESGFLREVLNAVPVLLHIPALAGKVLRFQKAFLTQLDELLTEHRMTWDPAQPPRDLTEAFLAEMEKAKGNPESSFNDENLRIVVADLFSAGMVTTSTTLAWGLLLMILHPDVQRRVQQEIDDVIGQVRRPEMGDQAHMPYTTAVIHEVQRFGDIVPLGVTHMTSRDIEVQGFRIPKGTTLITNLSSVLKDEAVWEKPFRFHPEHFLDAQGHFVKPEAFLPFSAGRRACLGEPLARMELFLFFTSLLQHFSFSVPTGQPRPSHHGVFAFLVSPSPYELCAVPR
Procedure, shortened: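 Luminescent read-out of luciferin formed by 5 nM human CYP2D6 demethylating 30 uM Luciferin-ME EGE (Km level) over 60 min at room temperature after NADPH regeneration addition. Data normalized to full inhibition by 1.43 uM quinidine.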

[17] = molecular target: Cytochrome P450 3A4 (Homo sapiens) (UniProt P08684); assay: qHTS Assay for Activators of Cytochrome P450 3A4 (AID 885); settings: recombinant CYP3A4, Luciferin-PPXE luminescence, 60 min; series mostly up to 57.1 µM; note: nearly all actives have a fitted effect of over 65% in size
Procedure, shortened: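 Luminescent readout of luciferin formed from 25 uM Luciferin-PPXE (KM level) by 20 nM CYP3A4 in 200 mM KPO4, with 60 min NADPH-driven reaction at room temperature after 10 min compound exposure. Ketoconazole (57 uM) defined 100% inhibition.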

[18] = Cellular Toxicity (caspase-3) Jurkat (AID 655); settings: Jurkat caspase-3 activation, luminescence; series mostly up to 92.2 µM;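 note: potency is the fitted concentration of half-maximal effect; cells exposed to compound for 16 h at 37 °C before reading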
Procedure, shortened: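 qHTS in human Jurkat T-cell leukemia line: 16 hr compound treatment at 37 °C, caspase-3/7 activity measured by Caspase-Glo luminescence. AC50 derived from Hill equation.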

Measured: Potency

CC(C)NC[C@@H](O)COc1cccc2ccccc12
inactive: [1] | [2] | [3]

C[C@@H]1C(=O)NC2=Nc3cccc(Cl)c3CN21
inactive: [1] | [2]

Oc1ccc(Cl)cc1Sc1cc(Cl)ccc1O
inactive: [1] | [4] | [5] | [6] | [7] | [8] | [9] | [10] | [11] | [12] | [13] | [14] | [15]

CN1CCC(=C2c3ccccc3Sc3ccccc32)CC1
active: [16] 3980 nM
inactive: [1] | [3]

CC(=O)N(O)CCCCCNC(=O)CCC(=O)N(O)CCCCCNC(=O)CCC(=O)N(O)CCCCCN
inactive: [1] | [3]

CCn1cc(C(=O)O)c(=O)c2cnc(N3CCCC3)nc21
inactive: [1] | [3]

CC(C)(C(=O)c1cccnc1)c1cccnc1
inactive: [1] | [17]
active: [3] 1260 nM

O=C(O)c1cc2cc(Cc3cccnc3)ccc2o1
inactive: [1] | [2] | [3] | [17]

CN(C(=O)CN(CCO)CC(=O)N(C)C(C)(C)Cc1ccccc1)C(C)(C)Cc1ccccc1
active: [16] 3160 nM
inactive: [1] | [17]

CN(C)CC/C=C1\c2ccccc2Sc2ccc(Cl)cc21
active: [16] 2510 nM
inactive: [1] | [17]

OC(CCN1CCCCC1)(c1ccccc1)c1ccccc1
inactive: [1]

CCN1CCC[C@H]1CNC(=O)c1c(OC)ccc(Br)c1OC
inactive: [1]

Oc1c(I)cc(Cl)c2cccnc12
inactive: [4] | [5] | [6] | [7] | [8] | [9] | [10] | [11] | [12] | [13] | [15]
active: [14] 12600 nM

COc1cccc2c1C(=O)c1c(O)c3c(c(O)c1C2=O)C[C@@](O)(C(=O)CO)C[C@@H]3O[C@H]1C[C@H](N)[C@H](O)[C@H](C)O1
active: [18] 20 nM | [6] 15.8 nM | [10] 251 nM | [11] 31600 nM | [13] 3160 nM | [14] 398 nM
inactive: [5] | [7] | [8] | [9] | [12] | [15]
